# Compound activity: PubChem BioAssay, several laboratories
# NR5A2 inv ag: inverse agonists of human LRH-1 (NR5A2) | inhibition, % at 3.6 µM | AID 602396 | HEK293T StAR-luciferase reporter, LRH-1 transfected, 24 h | 0.13% of 360,000 active;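 active means inhibition above the mean inhibition of all tested compounds plus 3 SD, cut at about 73% in these data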;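 further: 0% = DMSO wells and 100% = reporter-only cells lacking LRH-1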
# Target sequence (O00482 whole entry, looked up): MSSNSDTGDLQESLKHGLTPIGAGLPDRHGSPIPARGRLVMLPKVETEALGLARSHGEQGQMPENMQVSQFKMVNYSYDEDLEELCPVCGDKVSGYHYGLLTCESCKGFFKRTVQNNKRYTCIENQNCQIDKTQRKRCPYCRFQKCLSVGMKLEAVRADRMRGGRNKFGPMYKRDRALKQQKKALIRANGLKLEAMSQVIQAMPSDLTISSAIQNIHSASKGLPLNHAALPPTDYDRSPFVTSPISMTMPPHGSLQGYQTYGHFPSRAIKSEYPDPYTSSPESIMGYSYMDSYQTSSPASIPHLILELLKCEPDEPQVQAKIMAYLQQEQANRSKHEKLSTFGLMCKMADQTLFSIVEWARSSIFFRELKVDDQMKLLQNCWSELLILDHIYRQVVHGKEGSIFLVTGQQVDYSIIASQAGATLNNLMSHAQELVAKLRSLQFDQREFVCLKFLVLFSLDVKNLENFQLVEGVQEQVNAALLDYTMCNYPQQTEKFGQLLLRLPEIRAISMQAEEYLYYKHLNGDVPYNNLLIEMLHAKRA
# Gli-Sufu antag: antagonists of Gli-Sufu signaling; inhibition, % at 5 µM; 0.74% of 340,000 active; Sufu-KO-LIGHT fibroblasts, Gli luciferase reporter luminescence;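 active means inhibition above about 55%, limit read from the data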;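 further: 0% = DMSO-treated cells and 100% = wells with medium but no cells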
# NCOA1 inh: inhibits human SRC1 coactivator | Q15788 | HEK293 GAL4-SRC1 luciferase reporter, luminescence | inhibition, % at 3.6 µM | 0.12% of 360,000 active;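 active means inhibition above the campaign mean plus 3 SD, with each screening campaign given its own cutoff, cut at about 60% in these data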;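 further: 0% = DMSO treated cells and 100% = gossypol at 36 µM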
# NCOA2 inhibitor: human SRC2 (NCOA2) inhibition. HEK293 GAL4-SRC2 luciferase reporter, luminescence. inhibition, % at 9 µM. 0.17% of 370,000 active;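 active means inhibition above the mean inhibition of all tested compounds plus 3 SD, set per campaign, cut at about 52% in these data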;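 further: 0% = DMSO treated cells and 100% = cells given Gossypol at 36 µM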
# NCOA3 inh: human NCOA3 inhibition; inhibition, % at 3.6 µM; HEK293 GAL4-SRC3 luciferase reporter, luminescence; 0.17% of 360,000 active;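 active means inhibition above a per-campaign cutoff, the mean of all compounds plus 3 SD, cut at about 60% in these data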;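 further: 0% = DMSO-treated cells and 100% = gossypol-treated cells at 36 µM; higher means less SRC3-driven luciferase light from the GAL4 reporter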
# COUP-TFII inh: NR2F2 (human) inhibition, primary screen; inhibition, % at 8.6 µM; HEK293T NGFI-A luciferase reporter, luminescence; P24468; AID 686940; 0.7% of 370,000 active;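 active means inhibition above a per-plate cutoff, mean inhibition of test wells between control levels plus 3 SD, cut at about 38% in these data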;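 further: cells cotransfected with COUP-TFII expression vector driving the NGFI-A reporter; 0% = median of COUP-TF2 test wells and 100% = reporter-only cells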
# Gal4-VP16 ctr: counter-screen for COUP-TFII antagonists: inhibitors of VP16; inhibition, % at 8.5 µM; shares compounds with COUP-TFII inh; 25% of 2,500 active; HEK293 Gal4-VP16 luciferase reporter, luminescence; in the data active means inhibition above about 13%
# NR2F2 inh conf: confirmation of human COUP-TFII (NR2F2) inhibitors. shares compounds with COUP-TFII inh. inhibition, % at 8.5 µM. AID 687008. 45% of 2,500 active. HEK293 NGFI-A luciferase reporter, luminescence;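 active means mean inhibition over three repeats above a set limit taken from the earlier primary screen, cut at about 38% in these data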;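 further: 100% = cells given the luciferase reporter alone without the COUP-TF2 vector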
# An asterisk follows results filed as active; x = not tested or not shown; ! = not active in a repeat. Compounds with a hit are over-represented: about 1.2% of the library has one in this group of screens.
SMILES,NR5A2 inv ag,Gli-Sufu antag,NCOA1 inh,NCOA2 inhibitor,NCOA3 inh,COUP-TFII inh,Gal4-VP16 ctr,NR2F2 inh conf
CC(C)Cn1c(N)c(C(=O)COC(=O)/C=C/c2ccccc2)c(=O)n(C)c1=O,17.3,43.4,-0.1,13.2,3.2,44.6*,7.1,35.9
N#CCC1(O)C(=O)Nc2ccccc21 (stereo not drawn),x,x,x,-18.5,x,17.3,x,x
Cc1ccc(C(=O)COC(=O)c2cc(Cl)nc3ccccc23)cc1,0.8,-1.7,-31.7,-10.2,5.4,-9.5,x,x
COc1ccc(-c2cc(C)no2)cc1S(=O)(=O)N1CCN(c2cccc(C)c2)C(C)C1 (stereo not drawn),13.2,10.6,-0.2,18.3,4.6,52.0*,11.3,53.7*
CC1=C(C(=O)NC2CCCc3c2cnn3-c2cccc(C)c2C)OCCO1 (stereo not drawn),25.5,57.3*,15.1,24.3,8.6,55.9*,-1.8,44.5*
Cc1cc(C)nc(NC(=O)CN2C(=O)c3ccccc3S2(=O)=O)n1,-23.1,-4.3,2.7,2.7,-8.8,14.4,x,x
CCN1/C(=C/C(=O)c2ccco2)Sc2ccccc21,-25.0,24.7,-25.2,-35.9,-16.1,-20.5,x,x
O=C(OC(c1ccccc1)c1nccc2ccccc12)c1cccc([N+](=O)[O-])c1 (stereo not drawn),-6.0,-27.5,-56.9,-29.2,-25.1,-5.1,x,x
OC[C@@H]1[C@@H](c2ccccc2)C(c2ccccc2)=NN1c1ccccc1,-10.0,-2.9,-3.8,-1.9,-5.8,2.6,x,x
CC(C)CN(CC(C)C)C(=O)CSc1nc2cccnc2n1C,x,x,x,4.1,x,9.6,x,x
COc1cc(CC(=O)Nc2cccc(SC)c2)cc(OC)c1OC,9.5,26.2,14.8,15.7,18.3,37.4*,-0.8,7.0
Cc1cc(C)n2c(Nc3ccc4c(c3)OCCO4)c(-c3cc4ccccc4o3)nc2n1,42.6,x,x,37.0,x,51.3*,-26.4,-15.8
CN(C)CCCN1CC(=O)N2CCc3ccc(Br)cc3C2CC1=O (stereo not drawn),x,x,x,-21.8,x,-18.8,x,x
O=C(CCCN1C(=O)/C(=C/c2ccco2)SC1=S)Nc1ccccc1C(=O)O,-11.6,4.0,-20.1,-18.1,2.0,1.3,x,x
CCN=c1scc(-c2ccc3c(c2)NC(=O)CO3)n1N=C1CCCC1,22.1,13.0,22.4,2.9,16.8,47.5*!,-3.9,52.7*
CCC(C)NC(=S)Nc1ccc(C(=O)OC)cc1 (stereo not drawn),-20.3,7.7,12.3,14.9,-8.3,39.0*,-37.0,-12.7
O=C(Nc1nc(-c2ccc3ccccc3c2)cs1)C1CCN(S(=O)(=O)c2cccs2)CC1,17.0,25.3,26.4,-20.4,33.6,-4.4,x,x
COc1ccc(/C=C/C(=O)Nc2ccccc2C(=O)O)cc1OC,36.6,18.8,38.4,33.6,49.0,59.6*,-17.2,35.3
COc1ccc(NC(=O)CN(C)C(=O)c2cccc(S(=O)(=O)N3CCN(c4ccc(F)cc4)CC3)c2)cc1,14.0,15.6,-4.1,23.9,16.9,45.9*,-1.9,17.2
CC(C)(C)c1ccc(OCCC(=O)OCC(=O)NC2CC2)cc1,6.0,6.8,12.7,39.8,-1.5,42.8*,16.8*,3.6
COc1ccccc1-c1cc2nc(-c3ccccc3)cc(N3CCN(C(=O)c4ccco4)CC3)n2n1,19.0,x,43.0,36.5,33.9,93.6*,12.6,76.0*
Cc1ccc(C(=O)N2CCN(c3ccc(NC(=O)c4ccc5c(c4)OCCO5)cc3)CC2)cc1,-14.5,35.3,18.4,20.2,6.5,13.0,x,x
CN(c1cccnc1)c1ccc(NC(=O)Cc2c[nH]c3ccccc23)cc1-c1ccc(C(C)(C)C)cc1,x,x,x,9.3,x,18.4,x,x
CSc1ccc(CN2CCN(Cc3ccc([N+](=O)[O-])cc3)CC2)cc1,37.9,15.8,24.9,21.0,20.8,51.3*,2.7,46.1*
COc1ccc(-c2noc(CCCC(=O)N3CCN(c4cc(C)ccc4C)CC3)n2)cc1,-60.5,7.4,-82.8,-22.8,-54.0,-18.1,x,x
SMILES,NR5A2 inv ag,Gli-Sufu antag,NCOA1 inh,NCOA2 inhibitor,NCOA3 inh,COUP-TFII inh,Gal4-VP16 ctr,NR2F2 inh conf
COC(=O)c1sccc1OCc1cccc(OC)c1,0.7,-0.3,-72.4,-4.8,3.5,7.3,x,x
O=S(=O)(c1cccs1)N1CCCc2nc(-c3ccc(F)cc3)ccc21,x,x,x,-17.8,x,-12.8,x,x
Cc1nn(-c2nc3ccccc3[nH]2)c(=O)c2ccccc12,72.8*,79.0*,74.3*,85.4*,79.8*,96.6*,68.0*,89.9*
CCN1C/C(=C/c2ccc(N3CCOCC3)cc2)C(=O)/C(=C/c2ccc(N3CCOCC3)cc2)C1,27.4,6.0,7.4,0.1,58.8,37.4*,23.9*,39.4*
CC1(c2nnnn2Cc2ccccc2)CSCC(=O)N1Cc1cccs1 (stereo not drawn),x,x,x,-11.2,x,-0.8,x,x
CC(C)CC[n+]1ccccc1/C=C/c1ccc(N(C)C)cc1,90.9*,88.1*,56.8,16.3,76.0*,85.8*,25.9*,85.5*
Cc1oc(-c2ccc(Cl)cc2)nc1CS(=O)CC(=O)NCCCN1CCCC(C)C1 (stereo not drawn),2.4,41.7,1.9,-8.7,5.5,1.2,x,x
COc1cccc(C(=O)NCC2(c3ccccc3)CCCC2)c1OC,5.1,13.8,16.5,-1.4,14.0,44.9*,-8.2,16.8
Cc1ccc(C2=[N+]([O-])C3(CCCCC3=O)N(O)C2(C)C)cc1 (stereo not drawn),7.8,8.7,3.7,78.3*,-2.3,80.2*,-5.8,-6.7
O=S(Cc1ccc(Br)cc1)Cc1nnc(SCc2c(F)cccc2Cl)n1-c1ccccc1 (stereo not drawn),31.4,32.6,17.0,17.1,26.1,31.1,x,x
COc1ccc(OC)c(-c2nnc3n2N=C(c2ccc(OC(F)F)c(OCC4CC4)c2)CS3)c1,13.8,5.9,5.3,11.4,1.3,-10.1,x,x
CC(=O)N1CCCC(c2cc(C(=O)Nc3ccccc3)no2)C1 (stereo not drawn),32.5,x,24.9,44.5,31.2,41.0*,16.6*,59.1*
Cc1cc(N/C(=C\C(=O)c2ccccc2)c2ccccc2)ccc1Br,x,x,x,-41.9,x,1.8,x,x
CCNC(=O)N1CCN(c2ccc(N3CCN(C(=O)NCC)[C@@H](C)C3)c(C)c2)[C@@H](C)C1,x,x,x,-5.5,x,-0.6,x,x
CC(C)(C)c1ccc(CC(=O)N2CCC2(C)C(=O)Nc2cnc3ccccc3c2)cc1 (stereo not drawn),-30.3,x,13.5,0.6,3.6,41.4*,-5.5,11.5
CCCCS(=O)(=O)N1CCCc2nc(-c3ccc(Br)cc3)ccc21,x,x,x,-45.5,x,10.5,x,x
COc1ccc(/C=C2\SC(=S)N(CCC(=O)Nc3ccccc3C(=O)O)C2=O)cc1,15.5,11.2,3.6,10.8,-16.6,-3.0,x,x
